Source: PubChem BioAssay AID1159580 (chemical genetic matrix, 2015)
“And” between values parts separate entries of the source, which are not always exact repeats. Equal entries are not always repeated. The whole screen tested about 5,500 compounds, of which about 2,000 (36%) were called active. Another 18% or so got no clear call; they are omitted. Rule as the data show it: active = normalized growth mostly below about 0.91 (no sharp cut-off); inconclusive = no clear call, values can overlap the other calls; inactive = mostly above about 0.92. The list shows a part of the results.

Assay: chemical genetic growth profiling, strain panel (AID 1159580);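 also: tested at 20 µM; growth read once vehicle control cultures reached saturation at 30 °C; 1 = growth at the plate median or of vehicle wells; lower values mean less growth of the strain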
Settings: S. cerevisiae deletion strains, growth OD

Measured: normalized growth

Cn1c(=O)c2c(ncn2CC(O)CO)n(C)c1=O (configuration not stated)
inactive: locus YAL013W, strain DEP1, active compounds read low 1.01 | locus YAL021C, strain ccr4, active compounds read low 0.97 | locus YAL026C, strain drs2, active compounds read low 0.967 | locus YAL030W, strain snc1, active compounds read low 0.989 | locus YBL061C, strain skt5, active compounds read low 0.992 | locus YBR009C, strain hhf1, active compounds read low 0.982 | locus YBR021W, strain FUR4, active compounds read low 1.03 | locus YBR023C, strain chs3, active compounds read low 1 | locus YBR171W, strain sec66, active compounds read low 0.978 | locus YBR229C, strain ROT2, active compounds read low 1.01 | locus YBR231C, strain swc5, active compounds read low 1 | locus YBR279W, strain paf1, active compounds read low 0.972 | locus YCL011C, strain gbp2, active compounds read low 0.99 | locus YCL016C, strain dcc1, active compounds read low 1.01 | locus YCL029C, strain bik1, active compounds read low 0.96 | locus YCL061C, strain MRC1, active compounds read low 1 | locus YCL069W, strain vba3, active compounds read low 0.953 | locus YCR088W, strain abp1, active compounds read low 0.989 | locus YDL005C, strain med2, active compounds read low 0.972 | locus YDL035C, strain GPR1, active compounds read low 1.05 | locus YDL040C, strain nat1, active compounds read low 0.986 | locus YDL074C, strain BRE1, active compounds read low 1.02 | locus YDL101C, strain DUN1, active compounds read low 0.995 | locus YDL185W, strain tfp1, active compounds read low 0.954 | locus YDL192W, strain arf1, active compounds read low 0.972 | locus YDR001C, strain nth1, active compounds read low 0.97 | locus YDR069C, strain doa4, active compounds read low 0.958 | locus YDR101C, strain arx1, active compounds read low 1.01 | locus YDR137W, strain rgp1, active compounds read low 0.986 | locus YDR159W, strain sac3, active compounds read low 0.942 | locus YDR162C, strain NBP2, active compounds read low 1.02 | locus YDR195W, strain ref2 0.951 | locus YDR297W, strain sur2, active compounds read low 0.991 | locus YDR318W, strain mcm21, active compounds read low 0.977 | locus YDR334W, strain swr1, active compounds read low 0.973 | locus YDR335W, strain msn5, active compounds read low 0.981 | locus YDR388W, active compounds read low 0.988 | locus YDR392W, strain spt3, active compounds read low 0.939 | locus YDR502C, strain sam2, active compounds read low 0.984 | locus YEL003W, strain gim4, active compounds read low 0.981 | locus YEL037C, strain rad23, active compounds read low 0.972 | locus YEL061C, strain CIN8 (second series), active compounds read low 0.97 | locus YEL061C, strain CIN8, active compounds read low 0.997 | locus YER015W, strain faa2, active compounds read low 0.993 | locus YER016W, strain bim1, active compounds read low 0.951 | locus YER110C, active compounds read low 0.943 | locus YER111C, strain swi4, active compounds read low 0.988 | locus YER155C, strain BEM2 (second series), active compounds read low 0.953 | locus YER155C, strain BEM2, active compounds read low 1 | locus YER167W, strain BCK2, active compounds read low 0.996 | locus YFR010W, strain ubp6, active compounds read low 0.967 | locus YGL078C, strain dbp3, active compounds read low 0.978 | locus YGL086W, strain mad1, active compounds read low 1.01 | locus YGL167C, strain pmr1, active compounds read low 0.989 | locus YGL173C, strain kem1, active compounds read low 0.97 | locus YGL227W, strain vid30, active compounds read low 0.987 | locus YGL240W, strain doc1, active compounds read low 0.973 | locus YGL248W, strain PDE1, active compounds read low 0.995 | locus YGL253W, strain hxk2, active compounds read low 0.972 | locus YGR078C, strain PAC10, active compounds read low 1.01 | locus YGR135W, strain pre9, active compounds read low 0.954 | locus YGR252W, strain gcn5, active compounds read low 0.987 | locus YHR013C, strain ard1, active compounds read low 0.975 | locus YHR027C, strain rpn1, active compounds read low 0.981 | locus YHR030C, strain SLT2, active compounds read low 1 and 1.02 | locus YHR079C, strain IRE1 (second series), active compounds read low 0.968 | locus YHR079C, strain IRE1, active compounds read low 1.08 | locus YHR094C, strain hxt1, active compounds read low 0.984 | locus YHR129C, strain ARP1, active compounds read low 1.01 | locus YHR142W, strain chs7, active compounds read low 0.992 | locus YHR200W, strain rpn10, active compounds read low 0.97 | locus YIL066C, strain RNR3, active compounds read low 1.01 | locus YIL073C, strain SPO22, active compounds read low 0.908 | locus YIL125W, strain kgd1, active compounds read low 0.992 | locus YIR030C, strain dcg1, active compounds read low 0.949 | locus YJL092W, strain hpr5, active compounds read low 0.998 | locus YJL095W, strain BCK1 (second series), active compounds read low 0.989 | locus YJL095W, strain BCK1, active compounds read low 0.982 and 1.02 | locus YJL115W, strain asf1, active compounds read low 0.979 | locus YJL129C, strain trk1, active compounds read low 0.994 | locus YJL134W, strain LCB3, active compounds read low 1 | locus YJL154C, strain vps35, active compounds read low 0.972 | locus YJL164C, strain tpk1, active compounds read low 0.998 | locus YJL166W, strain qcr8, active compounds read low 1.04 | locus YJL168C, strain set2, active compounds read low 0.98 | locus YJL187C, strain SWE1 (second series), active compounds read low 0.988 | locus YJL187C, strain SWE1, active compounds read low 0.981 | locus YJR043C, strain POL32, active compounds read low 1.06 | locus YJR066W, strain TOR1, active compounds read low 0.952 | locus YKL009W, strain mrt4, active compounds read low 0.979 | locus YKL068W, active compounds read low 0.982 | locus YKL085W, strain MDH1 (second series), active compounds read low 1.01 | locus YKL085W, strain MDH1, active compounds read low 1.01 | locus YKL160W, strain elf1, active compounds read low 1.06 | locus YKR001C, strain vps1, active compounds read low 0.975 | locus YKR026C, strain gcn3, active compounds read low 0.974 | locus YKR091W, strain srl3, active compounds read low 0.994 | locus YLL001W, strain dnm1, active compounds read low 1.03 | locus YLL026W, active compounds read low 0.987 | locus YLL041C, strain sdh2, active compounds read low 0.979 | locus YLR027C, strain aat2, active compounds read low 0.973 | locus YLR039C, strain RIC1, active compounds read low 1.01 | locus YLR058C, strain SHM2, active compounds read low 0.996 | locus YLR102C, strain apc9, active compounds read low 0.975 | locus YLR113W, strain HOG1, active compounds read low 1.06 | locus YLR221C, strain rsa3, active compounds read low 1.03 | locus YLR258W, strain gsy2, active compounds read low 0.985 | locus YLR262C, strain YPT6 (second series), active compounds read low 0.991 | locus YLR262C, strain YPT6, active compounds read low 0.939 | locus YLR268W, strain sec22, active compounds read low 0.966 | locus YLR320W, strain mms22, active compounds read low 1.04 | locus YLR330W, strain CHS5, active compounds read low 0.999 | locus YLR342W, strain FKS1 (second series), active compounds read low 1.08 | locus YLR342W, strain FKS1, active compounds read low 0.983 | locus YLR357W, strain rsc2, active compounds read low 0.989 | locus YLR370C, strain arc18, active compounds read low 0.981 | locus YLR371W, strain rom2, active compounds read low 0.963 | locus YLR384C, strain iki3, active compounds read low 0.98 | locus YLR418C, strain cdc73, active compounds read low 0.996 | locus YML016C, strain PPZ1, active compounds read low 1.01 | locus YML032C, strain rad52, active compounds read low 0.988 | locus YML120C, strain ndi1, active compounds read low 1.01 | locus YML124C, strain tub3, active compounds read low 0.988 | locus YMR058W, strain fet3, active compounds read low 0.981 | locus YMR078C, strain ctf18, active compounds read low 0.966 | locus YMR125W, strain sto1, active compounds read low 0.979 | locus YMR129W, active compounds read low 0.966 | locus YMR205C, strain PFK2, active compounds read low 1.04 | locus YMR223W, strain ubp8, active compounds read low 0.973 | locus YMR231W, strain pep5, active compounds read low 0.97 | locus YMR307W, strain GAS1, active compounds read low 1.05 | locus YNL067W, strain RPL9B, active compounds read low 0.97 | locus YNL071W, strain lat1, active compounds read low 0.975 | locus YNL128W, strain TEP1, active compounds read low 0.969 | locus YNL153C, strain GIM3, active compounds read low 1 | locus YNL183C, strain NPR1, active compounds read low 0.987 | locus YNL209W, strain ssb2, active compounds read low 0.995 | locus YNL233W, strain BNI4, active compounds read low 1.01 | locus YNL248C, strain rpa49, active compounds read low 0.978 | locus YNL250W, strain rad50, active compounds read low 0.974 | locus YNL271C, strain bni1, active compounds read low 0.973 | locus YNL298W, strain CLA4, active compounds read low 0.969 | locus YNL307C, strain MCK1, active compounds read low 0.983 | locus YNL322C, strain KRE1 (second series), active compounds read low 0.983 | locus YNL322C, strain KRE1, active compounds read low 0.998 | locus YNR049C, strain mso1, active compounds read low 0.988 | locus YNR052C, strain pop2, active compounds read low 0.969 | locus YOL006C, strain TOP1, active compounds read low 0.966 | locus YOL012C, strain htz1 0.82 | locus YOL147C, strain pex11, active compounds read low 0.974 | locus YOR001W, strain rrp6, active compounds read low 0.93 | locus YOR061W, strain CKA2, active compounds read low 1 | locus YOR069W, strain VPS5, active compounds read low 1.01 | locus YOR070C, strain gyp1, active compounds read low 0.989 | locus YOR080W, strain dia2, active compounds read low 0.984 | locus YOR083W, strain WHI5, active compounds read low 1.07 | locus YOR106W, strain vam3, active compounds read low 1.02 | locus YOR136W, strain idh2, active compounds read low 0.976 | locus YOR144C, strain elg1, active compounds read low 0.98 | locus YOR184W, strain ser1, active compounds read low 0.957 | locus YOR231W, strain MKK1, active compounds read low 1.03 | locus YOR265W, strain rbl2, active compounds read low 0.986 | locus YOR270C, strain vph1, active compounds read low 0.982 | locus YOR290C, strain snf2, active compounds read low 0.954 | locus YOR316C, strain cot1, active compounds read low 0.959 | locus YPL051W, strain arl3, active compounds read low 0.991 | locus YPL055C, strain LGE1, active compounds read low 1.01 | locus YPL078C, strain atp4, active compounds read low 1.03 | locus YPL106C, strain sse1, active compounds read low 1 | locus YPL240C, strain hsp82, active compounds read low 0.97 | locus YPL241C, strain CIN2, active compounds read low 1 | locus YPL256C, strain CLN2, active compounds read low 1.02 | locus YPR119W, strain clb2, active compounds read low 0.967 | locus YPR141C, strain kar3, active compounds read low 0.95 | locus YPR163C, strain tif3, active compounds read low 0.98 | locus YPR167C, strain met16, active compounds read low 0.968 | strain wtn01, active compounds read low 0.997
